Shiga toxin inh – A qHTS for Small Molecule Inhibitors of Shiga Toxin | Vero cells, Shiga toxin protein synthesis inhibition reporter | inhibition, % at 38.7 µM | 290,000 compounds, 9.2% hits | AID 2315, 2010; in the data active = inhibition mostly above about 28%, no sharp cut-off; inactive = mostly below about 43%; also: 0% is about no effect
NS1 inh – qHTS Assay for Inhibitors of Influenza NS1 Protein Function | Potency, µM (highest dose often 46.1 µM), for the others: top-dose activity, positive = more growth | 270,000 compounds, 0.4% hits | AID 2326, 2010; calls by dose curve; also: potency is read from the fitted curve at half-maximal effect; actives are rising curves; nearly all actives have a fitted effect of over 50% in size
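Recovery from NS1-induced slow growth read by OD600 in budding yeast switched to galactose assay medium (pH 6.0, -URA) at 1:100 dilution. Compound 23 nl per well; the matching strain lacking NS1 serves as control.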
Cycloheximide cs – Cycloheximide Counterscreen for Small Molecule Inhibitors of Shiga Toxin; cell reporter, cycloheximide protein synthesis inhibition counterscreen; max response, %; AID 2314, 2010; 300,000 compounds, 12% hits; in the data active = max response mostly above about 13%, no sharp cut-off; inactive = mostly below about 14%; also: read at 38.3 µM for the half of the compounds with a filed dose; 0% is about no effect
Pf growth 96h – Primary qHTS for delayed death inhibitors of the malarial parasite plastid, 96 hour incubation | Potency, µM (series often up to 28.7 µM), without a hit: at the top dose activity change, negative = inhibition, actives largely listed as inhibitors | 320,000 compounds, 6.9% hits | P. falciparum luciferase reporter growth, 96 h; also: potency is read from the fitted curve at half-maximal effect; % is scaled to controls: 0 for no effect and ±100 for the full control effect
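Two-generation exposure (96 h) targets delayed-death phenotype. Reporter parasites carrying integrated firefly luciferase, in red cells at 2% hematocrit and 0.05% parasitemia final, kept at 37 C, 5% CO2; luminescence loss indicates inhibition.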
Pf growth 48h – Primary qHTS for delayed death inhibitors of the malarial parasite plastid, 48 hour incubation; Potency, µM (titrated, usually from 28.7 µM), for inactives: at the top dose activity change, negative = inhibition, actives largely listed as inhibitors; P. falciparum luciferase growth in erythrocytes, 48 h; 310,000 compounds, 5.9% hits; also: potency is read from the fitted curve at half-maximal effect; % is scaled to controls: 0 for no effect and ±100 for the full control effect
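Luciferase-expressing parasites in RBCs, 2% Hct / 0.1% parasitemia final; RPMI 1640 + 0.5% Albumax; 37 C, 5% CO2, one generation; luminescence read-out, lower signal = inhibition.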
Active calls of the source: *; i = inactive; ? = inconclusive; / = no result given; [ ] = remark or other dose. Rows were chosen to be rich in hits. Some 21% of all compounds tested hit in one or more screens of this group. Unless noted, calls follow the shape of the dose curve; as a rule, active = well fitted inhibition curve with a large enough effect; inconclusive = small, poorly fitted or top-dose-only effect, or another doubt; inactive = no such curve, though single readings can be large or run the other way.

SMILES	Shiga toxin inh	NS1 inh	Cycloheximide cs	Pf growth 96h	Pf growth 48h
O=S(=O)(Cc1ccccc1)Oc1ccccc1	20	3%	2	-14%	29%
Cc1cccc(C(=O)OCC(=O)Nc2nccs2)c1	36	-4%	19*	109%	29%
Cn1c(CSc2ncccn2)nnc1SCC(=O)N1CCCC1	16	2%	1	?	11%
Cc1cccc(NC(=O)CN2C(=O)N/C(=C/c3ccc(-c4cccc(C(=O)O)c4C)o3)C2=O)c1	45*	1%	27*	22%	38%
O=c1[nH]cc(O)c(=O)[nH]1	-6	-4%	0	16%	10%
CC(=O)c1cccc(N2Cc3ccccc3C2=NC(=O)CCl)c1	43	5%	25*	13µM*	-26%
Cc1nc(NC(=O)C(Cl)Cl)sc1C(=O)N(C)C	-12	-10%	4	45%	-1%
O=C(Nc1ccc2nc(-c3ccccc3)[nH]c2c1)c1ccco1	47*	-11%	36*	-11%	?
COc1cc(C(=O)Nc2ccc(S(=O)(=O)Nc3cc(C)nc(C)n3)cc2)cc(OC)c1OC	12	/	7	-4%	-2%
Cc1ccc(O)c(NC(=S)NC(=O)CC(C)C)c1	61*	-2%	59*	81%	91%
CC(C)NC(=S)N/N=C/c1ccc2c(c1)OCCO2	53*	3%	49*	21%	16%
Fc1ccc(N/N=C/c2cccnc2)c(F)c1	73*	/	31*	-18%	13%
CCOC(=O)C(CC(C)C)CP(=O)(O)CNC(=O)OCc1ccccc1 (centres undefined)	-6	?	-4	7.4µM*	0%
Cc1cccc2c3c([nH]c12)CCN(C)C3	-8	-1%	-3	12%	-11%[0.00184 µM]
CCN(CC(=O)Nc1c(F)cccc1F)C(=O)/C=C/c1cn(Cc2ccccc2)nc1-c1cccnc1	-21	5%	8	?	?
CCOC(=O)c1c(C)oc2c1c(CN1CCN(C(=O)OCC)CC1)c(O)c1ccccc12	104*	-43%	71*	-31%	115%
O=C(Nc1ccc2c(c1)oc1ccccc12)C1CC1	95*	-63%	46*	/	124%
CCOC(=O)c1cc(C#N)c(SC)nc1C	-3	3%	-2	?	15%
Cc1ccc(S(=O)(=O)N(C)c2cc(S(N)(=O)=O)c(C)cc2C)cc1	-15	/	-4	?	0%[5.75 µM]
COc1c(F)c(F)c(C(=O)Nc2ccc(-c3nc4ccccc4[nH]3)cc2)c(F)c1F	42	/	7	78%	-4%
Cc1c(CNC2CCCC2)c(C(=O)O)c(C)n1Cc1ccccc1	-12	-2%	-1	?	2%
CCOC(=O)Cn1c(=O)oc2cc(S(=O)(=O)N(C)Cc3ccccc3)ccc21	-5	4%	1	12%	?
Cc1ccc(NC(=O)/C(C#N)=C/c2cccs2)c(C)c1	101*	4%	50*	-17%	-2%
CCCCC(=O)N1CCN(c2nc3ccc(F)cc3s2)CC1	35*	-25%	12	-18%	167%
COc1ccccc1CCC(=O)OCC(=O)Nc1ccc(C(N)=O)cc1	36	18%	-2	15%	13%
SMILES	Shiga toxin inh	NS1 inh	Cycloheximide cs	Pf growth 96h	Pf growth 48h
COc1ccc2[nH]c(=O)c(CNc3ccccc3C)cc2c1	90*	-2%	43*	49%	43%
CN(C)c1ccc(/C=N/OC(=O)Nc2ccccc2)cc1	52*	-11%	37*	?	96%
c1ccc(COc2ccc(OCCN3CCCC3)cc2)cc1	69*	3%	50*	-20%	76%
O=C(/C=C/c1cccc([N+](=O)[O-])c1)n1cnc2ccccc21	-8	0%	-2	174%	-16%
N#CCO/N=C/C(=O)Nc1ccc(F)cc1F	-3	4%	-1	-15%	3%
Cc1cccc(NC(=O)c2ccccn2)c1C	77*	-6%	32*	121%	82%
O=C(CN1C(=O)C(=O)N(C2CCCC2)C1=O)Nc1ccc(F)cc1F	/	/	/	-1%	-24%
C=C1C(=O)O[C@H]2[C@H]1[C@@H](O)CC(=C)[C@@H]1CC(=O)[C@@H](C)[C@H]21	36*	1%	32*	?	?
Oc1ccc(N=Nc2n[nH]c(-c3ccccc3)n2)cc1	89*	-15%	32*	?	23%
COC(=O)c1cccc(NC(=O)c2cc3ccccc3o2)c1	35*	-73%	29*	22%	9.3µM*
COc1ccccc1Nc1nnc(SCC(=O)N2CC(=O)Nc3ccccc32)s1	-5	-5%	1	7.4µM*	?
Cc1nn(C)c(C)c1S(=O)(=O)N1CCCC(C(=O)NCCc2ccc(Cl)cc2)C1 (centres undefined)	-3	-6%	2	?	-7%
O=C(NCC(=O)N1CCN(S(=O)(=O)/C=C/c2ccccc2)CC1)c1ccccc1F	-11	/	2	?	-12%
Cc1sc2nc(C3CCCCC3)nc(SCC(=O)N3CC(=O)Nc4ccccc43)c2c1C	-11	27%	6	4.7µM*	?
NC(=O)CSc1nc2ccccc2n1Cc1ccccc1	-12	10%	-4	-16%	2.9µM*
CC(=O)c1ccc(N2Cc3ccccc3/C2=N\C(=O)Nc2ccccc2)cc1	43	13%	28*	120%	76%
Cc1ccc(CN2CCN(Cc3ccc(-n4cccn4)cc3C)CC2CCO)cc1 (centres undefined)	9	5%	-2	25%	10µM*
Nc1nc(-c2ccc(Cl)cc2)cc(C(F)(F)F)n1	3	5%	-1	7.4µM*	27%
COc1ccc(CCNC(=O)c2cc(S(=O)(=O)N3CCCCC3)ccc2Cl)cc1	/	/	/	?	3%
CN(C)c1cccc(C(=O)OCC(=O)Nc2nccs2)c1	101*	12%	30*	54%	27%
ClC(=C\c1ccccc1)/C=N/N1CCN(c2ccccn2)CC1	53*	8%	33*	86%	89%
Cc1ccc(SC(=O)c2c(C)noc2-c2cc(C)on2)cc1	2	-48%	-2	-4%	5%
Cc1ccc(-c2nc3ncccc3o2)cc1NC(=O)c1ccco1	/	20%	/	/	/
CC(C)N(Cc1ccccc1)C(=O)CC(=O)N(Cc1ccccc1)C(C)C	-4	7%	-2	-8%	3%
O=C(c1ccco1)N1CCN(C(=S)Nc2ccc(Br)cc2Cl)CC1	-6	-20%	6	?	19%
SMILES	Shiga toxin inh	NS1 inh	Cycloheximide cs	Pf growth 96h	Pf growth 48h
O=C(O)c1cccc(Nc2ncnc3c2cnn3-c2ccccc2)c1	106*	3%	35*	/	212%
CC(=O)Oc1ccc(OC(C)=O)c(S(=O)(=O)c2ccc(C)c(C)c2)c1	3	-6%	-3	12µM*	23%
O=C(O)COc1ccc(/C=C/c2ccc3cccc([N+](=O)[O-])c3n2)cc1	13	6%	-2	-16%	27%
COc1ccc(C(CNC(=O)c2cccc(Br)c2)N2CCCC2)cc1 (centres undefined)	-7	3%	-4	?	/
O=C(Oc1ccc(OC(=O)N2CCCCC2)cc1)N1CCCCC1	-10	-1%	6	?	11%
Cc1noc(C)c1S(=O)(=O)N1CCCC(C(=O)NCCc2ccc(Cl)cc2)C1 (centres undefined)	12	-4%	6	/	12µM*
